The nature of assay [1]: NCI Yeast Anticancer Drug Screen. Data for the rad50 strain (AID 155).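 Further: 0% = growth of vehicle-only cultures of the same strain.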 The note with it: S. cerevisiae rad50 strain growth inhibition; at 50.0 µM; stronger effect = higher value. In a few lines: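 Growth of the mutant yeast was measured after compound exposure and referenced to vehicle-treated cultures.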
Assay [2] can be described thus: NCI Yeast Anticancer Drug Screen. Data for the mec2-1 strain (AID 157). The note with it: S. cerevisiae mec2-1 strain, at 50.0 µM, stronger effect = higher value. In a few lines:
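Cells of the genetically defined mec2-1 yeast strain are incubated with test compound. Inhibition of growth is calculated against vehicle-treated controls.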

Assay [3] in a line: NCI Yeast Anticancer Drug Screen. Data for the sgs1 mgt1 strain (AID 161).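 Further: 0% = growth of cultures given vehicle only.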 The note with it: S. cerevisiae sgs1 mgt1 strain, at 50.0 µM, stronger effect = higher value. In a few lines:
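Inhibition of yeast growth, normalised to vehicle-treated controls, is reported for a strain bearing genetic alterations in DNA damage repair.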

Assay [4] is described as follows: NCI Yeast Anticancer Drug Screen. Data for the cln2 rad14 strain (AID 165).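 Further: 0% = growth equal to vehicle treated cultures.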 The note with it: S. cerevisiae cln2 rad14 strain, at 50.0 µM, stronger effect = higher value. In a few lines:
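The screen exposed genetically defined yeast (cln2 rad14) to test compounds and scored growth inhibition relative to vehicle-treated controls.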

Assay [5] can be described thus: NCI Yeast Anticancer Drug Screen. Data for the bub3 strain (AID 167). Conditions: S. cerevisiae bub3 mutant strain, at 50.0 µM, stronger effect = higher value. In a few lines:
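Whole-cell yeast assay. The mutant strain was incubated with compounds, and growth inhibition was determined by comparison with vehicle-treated cells.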

A short description of assay [6]: NCI Yeast Anticancer Drug Screen. Data for the mlh1 rad18 strain (AID 175). Conditions: S. cerevisiae mlh1 rad18 strain growth inhibition; at 50.0 µM; stronger effect = higher value. In a few lines: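 Compound-treated yeast growth, normalised to vehicle controls. Strain bears defined DNA repair mutations.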

The panel holds about 79,000 compounds, 15% with a hit somewhere; the sample as a whole holds those more often. Unmarked numbers belong to inactive results. Activity calls are given as the source filed them. No stated cut-off is given here; in the data, active means growth inhibition above about 70%; inactive means the rest.

For `CC(C)(CN1C(=O)C(Cl)=C(Cl)C1=O)CN1C(=O)C(Cl)=C(Cl)C1=O`, the growth inhibition in assay [1] is 1.7%; in assay [2], -5.6%; in assay [3] it was 6.3%; in assay [4] it was -20.8%; in assay [5], -5.8%; in assay [6], 9.2%.

As for `CCCCCCCC(=O)N(CCCCC)CCCCC`, the growth inhibition is 66.5% in assay [1]; 77.2% (active) in assay [2]; 77.2% (active) in assay [3]; 74% (active) in assay [4]; 66.5% in assay [5]; 66.5% in assay [6].

In the case of `O=P1(O)c2ccccc2CSCc2ccccc21`, the growth inhibition is 24.4% in assay [1]; -7.35% in assay [2]; -11.8% in assay [3]; -2.8% in assay [4]; -2.65% in assay [5]; -31.8% in assay [6].

Take `CCN(CC)CCCC(C)NC(=O)c1ccc2c(c1O)C(=O)c1ccccc1C2=O` (stereo unspecified): the growth inhibition was 64% in assay [1]; -7.75% in assay [2]; 65.6% in assay [3]; 58.5% in assay [4]; 30.1% in assay [5]; 84.6% (active) in assay [6].

Consider `CC(C)(CCC(=O)O)C(=O)O`, for which the growth inhibition in assay [1] was -4.15%; in assay [2], -34.1%; in assay [3], -30.5%; in assay [4], 4.95%; in assay [5] it was -32.9%; in assay [6], -2.9%.

In the case of `c1ccc2oc(C34OC5CC(CC(C5)O3)O4)nc2c1`, the growth inhibition is 24.8% in assay [1]; 13.2% in assay [2]; 21.9% in assay [3]; 11.1% in assay [4]; 0.5% in assay [5]; 10% in assay [6].

Consider `COC1CCC(C(C)=O)C(C#N)(C#N)C1(C#N)C#N` (stereo unspecified), for which the growth inhibition in assay [1] was -6.3%; in assay [2] it was -1.25%; in assay [3] it was -12.1%; in assay [4], -4.95%; in assay [5], -12.5%; in assay [6], -13.8%.

Consider `CC(C)(C)C(=O)Cn1nnnc1C(=O)C(C)(C)C`, for which the growth inhibition was -10.7% in assay [1]; -35.5% in assay [2]; -15.8% in assay [3]; -36.9% in assay [4]; -5.85% in assay [5]; -19.4% in assay [6].

Take `CCOC(=O)NC(Nc1ccc([N+](=O)[O-])cc1)(C(F)(F)F)C(F)(F)F`: the growth inhibition was 45.4% in assay [1]; 40.2% in assay [2]; 22.8% in assay [3]; 32.1% in assay [4]; 42% in assay [5]; 59.1% in assay [6].

On to `CCC1C(OC)=CC(CC)(CO)C=C1OC` (stereo unspecified), for which the growth inhibition was 4.35% in assay [1]; -3.45% in assay [2]; 6.15% in assay [3]; 14.2% in assay [4]; 6.8% in assay [5]; -6.3% in assay [6].

As for `OCCSCCCCCSCCO`, the growth inhibition in assay [1] is -2.6%; in assay [2], -7.7%; in assay [3], -7.3%; in assay [4], -2.15%; in assay [5] it was -7.4%; in assay [6], -15.3%.

Turning to `Nc1ncc2ncn(CCO)c2n1`, the growth inhibition is -22.1% in assay [1]; -15.4% in assay [2]; 23.1% in assay [3]; 1.95% in assay [4]; -6.85% in assay [5]; 3.7% in assay [6].

With `COc1c2ccoc2cc2oc(=O)ccc12`, the growth inhibition in assay [1] was 10%; in assay [2] it was -7.1%; in assay [3], 12.8%; in assay [4], 14.3%; in assay [5], 22.4%; in assay [6] it was 20.4%.

For the compound `CC(=O)OC1COC(Cl)C(OC(C)=O)C1OC(C)=O` (stereo unspecified), the growth inhibition in assay [1] is -4.95%; in assay [2] it was -2.9%; in assay [3] it was 0.1%; in assay [4], 3.95%; in assay [5], -8.95%; in assay [6], 1.75%.

Regarding `COc1cccc(C(=O)C(CCC#N)c2ccccc2)c1` (stereo unspecified), the growth inhibition was 24.8% in assay [1]; 18.5% in assay [2]; 31.4% in assay [3]; 20.9% in assay [4]; 42.8% in assay [5]; 9.75% in assay [6].

In the case of `C=Cc1cccc([N+](=O)[O-])c1`, the growth inhibition in assay [1] was 15.8%; in assay [2], -0.15%; in assay [3], 6.6%; in assay [4], 16.5%; in assay [5] it was 19.6%; in assay [6] it was -3.7%.

For the compound `NC(=S)NCCN1CCOCC1`, the growth inhibition was -8.85% in assay [1]; -5.95% in assay [2]; -1.9% in assay [3]; -15.7% in assay [4]; 2.25% in assay [5]; 10% in assay [6].

As to `CC[n+]1ccc(-c2ccccc2)o1`, the growth inhibition in assay [1] was 3.6%; in assay [2] it was 13.1%; in assay [3], 2.25%; in assay [4] it was 27.3%; in assay [5] it was 28.4%; in assay [6] it was -4.75%.

Take `NC1=NC=NCN1c1ccc(N)cc1`: the growth inhibition in assay [1] was 1.65%; in assay [2] it was -2.65%; in assay [3], 3.85%; in assay [4] it was -54.4%; in assay [5] it was -3.6%; in assay [6], 5.7%.

As to `O=C1NCC(c2ccccc2)(c2ccccc2)O1`, the growth inhibition is 26.9% in assay [1]; 11.3% in assay [2]; 10.3% in assay [3]; 11.8% in assay [4]; 4.45% in assay [5]; 19.4% in assay [6].

As for `N#Cc1c(O)c(C=O)c(=O)n2c1[nH]c1ccccc12`, the growth inhibition in assay [1] was -30.6%; in assay [2] it was -45.5%; in assay [3], -21.7%; in assay [4] it was -8.15%; in assay [5], 4.05%; in assay [6], -0.05%.

Values taken from PubChem BioAssay (NCI).
